Source: PubChem BioAssay AID602310 (National Center for Advancing Translational Sciences (NCATS), 2012)
Screen size: about 410,000 compounds; about 310 (0.076%) were called active. Inconclusive results (about 2%) are left out. The call rests on the fitted dose curve; in most records, active means well fitted curve in the direction sought with a large enough effect; inconclusive means small, poorly fitted or top-dose-only effect; inactive means flat fitted curve, though single readings scatter. The full list was thinned out, with actives kept by preference.

These compounds were tested against DNA dC->dU-editing enzyme APOBEC-3G (Homo sapiens) (UniProt Q9HC16) (assay: qHTS for Inhibitors of Vif-A3G Interactions: qHTS). Details: HeLa A3G-eYFP + Vif (tagged APOBEC3G with the HIV-1 protein that degrades it), YFP fluorescence, overnight; series mostly up to 46.1 µM; activity, negative = active: at the top concentration.
Source text: The recent discovery and characterization of host restriction factors, which provide a potent defense to invading retroviruses, has provided new targets for antiviral drug development. APOBEC3G (A3G) and APOBEC3F (A3F) are potent cytidine deaminases that block HIV-1 replication; HIV-1 expresses the Vif protein, which counteracts A3G and A3F by binding to them and inducing their proteasomal degradation. The Vif-A3G and Vif-A3F interactions provide two potential targets for development of small molecules which can interfere with the ability of Vif to degrade A3G or A3F. […] To identify inhibitors that can interfere with Vif mediated degradation of A3G and A3F, we have developed Hela cell lines that stably express A3G or A3F tagged with eYFP at the C-terminal end (A3G-eYFP or A3F-eYFP, respectively) and Vif. In the absence of an inhibitor, Vif induces degradation of A3G-eYFP and A3F-eYFP, and the cells are not fluorescent. In the presence of an inhibitor, it is expected that Vif will be unable to degrade A3G-eYFP and/or A3F-eYFP, resulting in an increase in yellow fluorescence. In this assays Vif A3G was screened against the Molecular Library Small Molecule Repository (MLSMR). NIH Chemical Genomics Center [NCGC] NIH Molecular Libraries Probe Centers Network [MLPCN] MLPCN Grant: MH093245 Assay Submitter (PI): Vinay Pathak, National Cancer Institute
5 uL of 700 cells/well of A3G-YFP cells are dispensed into black, clear bottom plates. The plates are incubated overnight at 37 deg C. 23 nL of compounds are added by pintool. The plates are incubated overnight at 37 deg C and then read on the TTP Acumen (Ex 488/ Em 500-530).
Further: nearly all actives have a fitted effect of over 60% in size.
On the % scale 0 is the no-effect control and ±100 the full control effect; potency means the concentration at half of the fitted maximal effect.
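Wherever activity, negative = active is given: hits raise eYFP signal because A3G escapes Vif-driven loss.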

Sequence of DNA dC->dU-editing enzyme APOBEC-3G (Homo sapiens) (Q9HC16 whole entry, looked up): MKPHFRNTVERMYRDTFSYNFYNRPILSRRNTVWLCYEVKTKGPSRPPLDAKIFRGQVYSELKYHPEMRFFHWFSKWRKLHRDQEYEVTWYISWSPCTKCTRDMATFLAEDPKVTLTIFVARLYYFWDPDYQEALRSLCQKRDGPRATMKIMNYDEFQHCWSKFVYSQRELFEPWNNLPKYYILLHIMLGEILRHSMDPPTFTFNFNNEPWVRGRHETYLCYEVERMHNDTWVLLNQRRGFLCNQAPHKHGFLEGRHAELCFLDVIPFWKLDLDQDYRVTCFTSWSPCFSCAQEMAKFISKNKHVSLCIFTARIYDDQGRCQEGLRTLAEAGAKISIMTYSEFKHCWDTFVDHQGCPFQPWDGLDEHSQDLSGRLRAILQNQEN

Row | Structure (SMILES) | Potency | activity, negative = active
1 | CC/C(=N\NC(=O)c1ccccc1O)c1c(O)n(Cc2ccccc2)c(=O)[nH]c1=O | 10 µM (active) | 
2 | CCC(=NCCc1ccccc1)c1c(O)n(C2CCCCC2)c(=O)[nH]c1=O |  | -0.155% (inactive)
3 | ClCCN(CCCl)c1ccc(C=Nc2ccc(/C=C/c3ccnc4ccccc34)cc2)cc1 |  | -17.1% (inactive)
4 | O=c1[nH]c(=O)n(Cc2ccccc2)c(O)c1/C=N/Nc1c(F)c(F)c(F)c(F)c1F |  | -1.03% (inactive)
